# pPAFAH inh – inhibitors of human plasma PAF acetylhydrolase (pPAFAH) | Q13093 | inhibition, % at 3.39 µM | recombinant pPAFAH, FP-rhodamine probe fluorescence polarization | hit rate 1.5% among 330,000;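 active = inhibition above the mean inhibition across the screen plus 3 SD, cut at about 25% in these data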;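 note: inhibitors block binding of the rhodamine activity-based probe so polarization drops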
# Target sequence (Q13093 whole entry, looked up): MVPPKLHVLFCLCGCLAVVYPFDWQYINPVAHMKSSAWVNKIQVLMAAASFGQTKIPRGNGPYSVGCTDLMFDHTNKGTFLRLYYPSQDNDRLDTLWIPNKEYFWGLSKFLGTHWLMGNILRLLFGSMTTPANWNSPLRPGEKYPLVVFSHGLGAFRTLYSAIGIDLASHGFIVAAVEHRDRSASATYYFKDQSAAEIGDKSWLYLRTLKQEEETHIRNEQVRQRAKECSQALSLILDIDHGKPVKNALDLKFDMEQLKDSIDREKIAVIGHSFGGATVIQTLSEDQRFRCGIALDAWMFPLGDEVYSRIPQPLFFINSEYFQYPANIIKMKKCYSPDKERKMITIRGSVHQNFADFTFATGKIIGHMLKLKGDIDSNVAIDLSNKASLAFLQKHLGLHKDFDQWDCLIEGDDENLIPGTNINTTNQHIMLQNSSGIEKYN
# PME-1 primary – blocks human protein phosphatase methylesterase 1 | Q9Y570 | recombinant PME-1, FP-Rh probe fluorescence polarization | inhibition, % at 5.9 µM | hit rate 0.53% among 320,000 | AID 2130;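 active = inhibition above the campaign mean of all compounds plus 3 SD, cut at about 26% in these data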;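 note: competitive labeling of PME-1 active site by serine hydrolase directed probe; inhibitors block probe labeling so polarization falls and inhibition rises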
# PAFAH1B3 FP inh – PAFAH1B3 (human) inhibition. Q15102. recombinant PAFAH1B3, FP-rhodamine probe, fluorescence polarization. inhibition, % at 3.39 µM. hit rate 0.28% among 340,000;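 active = inhibition above the screen-wide average of all tested compounds plus 3 SD, cut at about 25% in these data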
# PAFAH2 inh – inhibitors of human PAFAH2; recombinant PAFAH2, FP-rhodamine activity probe, fluorescence polarization; inhibition, % at 3.39 µM; hit rate 0.99% among 340,000; AID 492956;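 active = inhibition above the mean over all tested compounds plus 3 SD, cut at about 30% in these data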;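 note: inhibitors block probe labeling of enzyme so polarization drops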
# PAFAH1B2 FP inh – inhibitors of human PAFAH1B2; hit rate 1.2% among 340,000; inhibition, % at 3.39 µM; P68402; recombinant PAFAH1B2, FP-rhodamine activity probe, fluorescence polarization;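 active = inhibition above the mean of all tested compounds plus 3 SD, cut at about 24% in these data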
# Fam108B counter – blocks mouse Fam108B hydrolase in RBBP9 counter-screen | recombinant Fam108B, FP-Rh probe fluorescence polarization | AID 1947 | hit rate 0.33% among 300,000 | inhibition, % at 9.51 µM;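 active = inhibition above the screen mean inhibition plus 3 SD, computed separately per campaign, cut at about 18% in these data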;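 note: inhibitors lower polarization as less probe binds the enzyme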
# Hits are given with their value; - = inactive; . = no result shown. A selection: hits, their analogues and other compounds. The true share with any hit is near 2.9%.
SMILES,pPAFAH inh,PME-1 primary,PAFAH1B3 FP inh,PAFAH2 inh,PAFAH1B2 FP inh,Fam108B counter
C[C@@H]1COC(=O)[C@H](Cc2ccc(F)cc2)C/C=C\C[C@@H](CC(=O)NCCO)C(=O)N1,-,.,-,-,32.9,.
N#CCC(=O)NNC(=S)NC(=O)C(c1ccccc1)c1ccccc1,-,-,-,-,29,-
Cn1nc(C(=O)NCCc2ccc(Cl)cc2)c2c1-c1ccccc1S(=O)(=O)C2,-,-,-,-,35,-
Cn1c(CN2CCCC2)nc2cc(NS(=O)(=O)c3ccc(Cl)cc3)ccc21,-,-,-,-,-,-
Cc1ccc(-c2csc(N)n2)cc1,.,.,-,-,70,.
COc1cc(NC(=O)c2ccc(COc3ccccc3Br)o2)cc(OC)c1OC,26,-,-,-,-,-
COCC(C)N=C1NN=C(c2cc(C)n(Cc3ccccc3Cl)c2C)CS1 (stereo not drawn),26,-,-,-,-,-
CCCC(=O)NC(c1ccc(OC)c(OC)c1)c1cc(Cl)c2cccnc2c1O (stereo not drawn),-,-,-,-,-,-
O=c1[nH]c(CCl)nc2cc(-c3ccc(F)cc3)sc12,-,-,-,-,29,-
COc1ccc(CNC(=O)COC(=O)/C=C/c2ccco2)cc1,-,-,-,-,-,-
CN(C)CCCOc1cccc(Oc2ccccc2)c1,-,-,-,-,-,-
CCCCN(C(=O)c1c(C)[nH]c(C(=O)OCC)c1C)c1ccccc1,-,-,-,-,28,-
CN(c1ccccc1)S(=O)(=O)c1ccc(Cl)c(C(=O)Nc2ccncc2)c1,-,-,-,-,-,.
CCOc1ccccc1-c1c2cc(O)c(=O)cc-2oc2cc(O)c(O)cc12,.,.,119,127,112,.
O=C(COC(=O)c1ccc([N+](=O)[O-])s1)NC(=O)NCc1ccccc1,-,-,30,40,-,-
Cc1ccc(-c2nn(-c3ccccc3)cc2/C=N/NC(=O)CSc2nnc(C)n2-c2ccccc2)cc1,-,-,-,-,-,-
CCn1c(SCC(=O)c2c(N)n(C3CC3)c(=O)[nH]c2=O)nnc1-c1ccccc1OC,-,-,-,-,-,.
O=S(=O)(Nc1ccc(Nc2ccccc2)cc1)c1ccc(F)cc1,26,-,-,-,-,-
O=C(Nc1ncc(S(=O)(=O)c2ccc([N+](=O)[O-])cc2)s1)c1cccc2ccccc12,-,-,-,-,-,-
O=C(CNc1ccccc1)N/N=C/c1c(O)ccc2ccccc12,-,38,-,-,-,-
CC(C)(C)c1cc(CCC(=O)NCCc2ccccn2)cc(C(C)(C)C)c1O,-,-,-,-,-,-
NS(=O)(=O)c1ccc(NC(=O)Cc2c(F)cccc2Cl)cc1,-,-,-,-,-,-
COc1cccc(N2CCN(C(=O)CCNS(=O)(=O)c3ccc(F)c(F)c3)CC2)c1,29,.,-,-,-,.
COc1ccc(C(=O)CSC2=C(C#N)C3(CCCCC3)C(C#N)=C(N)N2)cc1,-,-,-,-,27,-
Cc1ccc(OCCNC(=O)CCc2nc3sc4c(c3c(=O)[nH]2)CCCC4)cc1,-,-,-,-,27,-
SMILES,pPAFAH inh,PME-1 primary,PAFAH1B3 FP inh,PAFAH2 inh,PAFAH1B2 FP inh,Fam108B counter
CCCCn1c(NC(C)=O)c(C#N)c2nc3ccccc3nc21,-,-,-,-,-,-
O=C(CCC1CCCN(C(=O)c2ccsc2)C1)N1CCN(c2ccccn2)CC1 (stereo not drawn),-,-,-,-,-,-
COC1=CC(=O)c2ccccc2C1=O,-,.,43,-,-,.
O=C(COC(=O)c1cc(S(=O)(=O)N2CCOCC2)ccc1F)NC1CCCCC1,-,-,-,-,-,.
CCN(CC)S(=O)(=O)c1ccc(OC)c(NC(=O)C2CC(=O)N(c3ccc4c(c3)OCCO4)C2)c1 (stereo not drawn),-,-,-,-,-,-
CN(C)S(=O)(=O)c1ccc(N2CCCC2)c(C(=O)NCC2CCCO2)c1 (stereo not drawn),-,-,-,-,-,-
COc1ccc(/C=C/C(=O)OCC(=O)Nc2ccc(S(N)(=O)=O)cc2)cc1OC,-,-,-,-,-,-
O=c1ccc(NS(=O)(=O)c2ccc(Cl)cc2)cn1Cc1ccc(Cl)c(Cl)c1,-,-,-,-,28,-
O=C(C[C@H]1C/C=C/CC[C@H](Cc2ccc(F)cc2)C(=O)O[C@H](c2ccccc2)CNC1=O)NCCO,-,.,-,-,30.2,.
Cc1nc(NC(=O)COC(=O)CCc2ccccc2)c(Cl)cc1Cl,-,.,-,-,-,.
O=C(NCCCN1CCCC1=O)c1cccnc1,-,-,-,-,-,-
O=C1CN(C(=O)COC(=O)c2cccs2)c2ccccc2N1,-,-,-,-,-,.
NS(=O)(=O)c1cccc(NC(=O)COC(=O)CCC2CCCC2)c1,-,.,-,-,-,.
O=S1(=O)CCOC[C@H](c2ccccc2)N1Cc1ccccc1F,-,-,-,-,29,-
Cc1ccc(S(=O)(=O)CCC(=O)OCC(=O)N2c3ccccc3NC(=O)C2(C)C)cc1,-,-,-,-,30,-
O=C(Cc1c(C(=O)O)[nH]c2ccc(Cl)cc12)Nc1ccc2c(c1)OCCO2,-,-,-,-,-,-
CCN1CCN(Cc2cc(=O)oc3cc4c(cc23)CCC4)CC1,-,-,-,-,-,-
CC[C@]12c3[nH]c4cc(CCC(=O)N(C)C)ccc4c3CCN1C(=O)[C@@H](CC(=O)NC/C=C(\C)CCC=C(C)C)C[C@@H]2C(=O)N1CCN(C(=O)c2ccco2)CC1,34,.,-,-,-,.
COc1ccc(OC)c(S(=O)(=O)NCC(=O)NC2CCCc3ccccc32)c1 (stereo not drawn),.,.,-,-,-,.
O=C(COC(=O)c1ccc([N+](=O)[O-])s1)NNC(=O)c1ccccc1,-,.,36,36,-,.
Cc1ccc(-c2csc(Cc3nc(-c4ccc5c(c4)CCC(=O)N5)cs3)n2)cc1,26,-,-,-,-,-
Cc1ccc(S(=O)(=O)N(C)C)cc1NC(=O)COC(=O)/C=C/c1cnc2ccccc2n1,-,-,-,-,-,-
O=C1C2CCCCN2C(=O)N1CCCCN1CCN(c2cccc(Cl)c2)CC1 (stereo not drawn),25,-,-,-,-,-
Cc1ccc(S(=O)(=O)Nc2cccc(C(=O)NCC(c3ccc(F)cc3)N3CCOCC3)c2)cc1 (stereo not drawn),-,.,-,-,-,.
CC(C)c1ccc(C(CC(=O)c2ccc(Cl)cc2)C(=O)O)cc1 (stereo not drawn),-,-,-,-,38,-
C(=N\Nc1nc2ccccc2[nH]1)/c1cccc2nccnc12,-,-,.,.,.,-
CC(NC(=O)COC(=O)c1ccc([N+](=O)[O-])s1)c1ccccc1 (stereo not drawn),25,-,-,-,-,-
CSc1nc(O)c(C(c2cccc([N+](=O)[O-])c2)c2c(O)nc(SC)[nH]c2=O)c(=O)[nH]1,-,-,-,-,-,-
